aSyn UTR act: Activators working through SNCA 5'UTR binding (MLPCN) | activity score, % (tested at 7.5 µM), hits read low | AID 1814 | alpha-synuclein 5'UTR reporter, activators screen | 7.1% of 300,000 active; in the data active = activity score below about -60%
* hit, by the source's call. These entries were drawn from the full list.

SMILES	aSyn UTR act
O=C(NC(=S)Nc1ccc(N2CCCCC2)cc1)c1ccc2c(c1)OCCO2	-125*
CNC(=O)c1cc2c(cn1)[nH]c1ccccc12	-98*
COc1cccc(NC(=O)C2=COCCO2)c1	-64*
CCCCCCCCCCCCCCCC[N+](C)(C)CC	101
Clc1cccc(/C=N/Nc2ncnc3ccccc23)c1	-198*
CCS(=O)(=O)N1CCC(c2nc(-c3ccc(C)cc3)no2)CC1	-78*
Cc1c(C(=O)N2CCCCC2)oc2ccc(Br)cc12	-138*
O=C(N=Nc1c(O)[nH]c2ccc(Br)cc12)c1cc(-c2cccs2)nc2ccccc12	81
COc1cccc(-c2nnc(-c3ccc(C(F)(F)F)cc3)o2)c1	-145*
O=C(Cc1ccccc1)Nc1cc2c(cc1Cl)OCCCO2	-147*
CN(C)CCn1c2ccccc2c2nc3ccc([N+](=O)[O-])cc3cc21	104
CCCNc1ccc(C(=O)OCC)cc1[N+](=O)[O-]	-83*
CCOC(=O)COn1c(=O)c(-c2cc3ccccc3o2)[n+]([O-])c2ccccc21	-114*
CCOc1ccc(/C(O)=C2/C(=O)C(=O)N(c3nc(C)c(C)s3)C2c2ccco2)cc1 (configuration not stated)	-85*
CC(C)(C)c1nnc(N/N=C/c2cc(Br)ccc2O)n(N)c1=O	116
Cc1ccc2nc(NC(=O)Cn3cc4c(n3)CCCCC4)sc2c1	-108*
Cc1ncoc1C(=O)Nc1cccc(Cl)c1	-92*
O=C(NCCC1=CCCCC1)c1cnccn1	-114*
COc1cc(CCC(C)=O)ccc1OC(=O)c1c(F)cccc1Cl	-185*
COc1ccc(CCNc2nc3ccccc3n3nnnc23)cc1OC	-106*
Cc1ccc2nc(NC(=O)CSc3nc4ccccc4o3)sc2c1	-143*
Clc1ccc(C2=NNC(=NCC3CCCO3)SC2)cc1 (configuration not stated)	-73*
N/C(=N\NC(=O)Nc1ccc(Cl)cc1)c1ccccn1	-114*
O=C(CNC(=O)c1ccco1)Nc1ccc(Cl)cc1	-70*
CCN1CCN(Cc2ccc(NC(=O)c3ccc(C)c(NC(=O)N4CCNC4=O)c3)cc2C(F)(F)F)CC1	60
SMILES	aSyn UTR act
Cc1ccc(C(=O)NC(=S)Nc2ccc(-c3cc4ccccc4oc3=O)cc2)c(C)c1	88
Cc1cccc(NC(=O)c2ccc(N3CCOCC3)c([N+](=O)[O-])c2)n1	-115*
Cc1ccc2c(c1)COc1c3ccc(C(=O)N4CCOCC4)cc3nn1-2	-113*
CC(C)(C)C1CCC(OC(=O)c2cncc(Br)c2)CC1 (configuration not stated)	-123*
CC(CNS(=O)(=O)c1cc(Cl)ccc1Cl)CN(C)C (configuration not stated)	-159*
CN1CCN(c2ccc(NC(=S)NC(=O)/C=C/c3ccco3)cc2)CC1	-147*
S=C(Nc1ccc2cn[nH]c2c1)Nc1ccccc1Cl	-166*
CCOC(=O)N/C(N)=N/c1nc2ccccc2s1	-116*
COC(=O)N/N=C\c1ccc(OC/C=C/c2ccccc2)cc1	-95*
Cc1ccc(-c2noc(COc3ccccc3C)n2)cc1	-86*
O=C(N/N=C/C=C/c1ccccc1)c1ccccn1	-166*
O=C(O)c1cccc(NC2=C(Cl)C(=O)c3ccccc3C2=O)c1	-191*
Cc1cc(-c2nc3cccnc3s2)ccc1NS(=O)(=O)c1cccs1	-167*
C=CCNC(=S)Nc1c(C(=O)OC)[nH]c2cc(OC)ccc12	-91*
c1ccc(-n2nnc(-c3cccnc3)n2)cc1	-162*
CCC(c1nnnn1CCc1ccccc1)N(Cc1ccco1)Cc1cc2c(C)ccc(C)c2[nH]c1=O (configuration not stated)	44
Cc1[nH]c2ccccc2c1C(=O)C(=O)Nc1ccc2c(c1)OCO2	-91*
COc1cc2c(cc1NC(=O)c1cccc([N+](=O)[O-])c1)oc1ccccc12	81
Cc1ccc2c(c1)COc1c3ccc(C(=O)N4CCCCC4)cc3nn1-2	-108*
COc1ccccc1NC(=O)CSc1nnc(-c2ccccn2)o1	-66*
COc1ccc(OC)c2sc(N(CCN(C)C)C(=O)/C=C/c3cccs3)nc12	54
O=C(O)c1cccc(Nc2ncnc3c2cnn3-c2ccccc2)c1	-101*
CCOC(=O)C(C)Oc1cccc2c(=O)n(CC(=O)NCc3ccccc3)ccc12 (configuration not stated)	73
Nc1ccc2oc(-c3ccccc3Cl)nc2c1	57
O=C(NC(c1ccc(Cl)cc1)c1cc(Cl)c2cccnc2c1O)c1cccnc1 (configuration not stated)	98
SMILES	aSyn UTR act
O=C(Oc1ccccc1/C=C\C(=O)c1cc2ccccc2o1)c1ccccc1	-300*
CCCOc1ccc(C(=O)Nc2cccnc2)cc1	-181*
C/C(=N\OC(=O)c1cccc(C)c1)c1sc(-c2ccccc2)nc1C	-147*
CC(C)(C)C1CCC(OC(=O)CN2CCOCC2)CC1 (configuration not stated)	-108*
COc1ccc(NC(=S)N2CCc3ccccc3C2)cc1	-82*
COCCNC(=O)Cc1c(C)c2c(cc(C)c3c(C(C)(C)C)coc32)oc1=O	-116*
CC(C)(C)C(=O)Cn1ncc(Br)c(Br)c1=O	-92*
CC(=O)Nc1cccc(NC(=O)c2cc3ccccc3o2)c1	-92*
O=C(NC1CCCCCC1)c1ccc(OCC2CCCO2)cc1 (configuration not stated)	-97*
O=C1CCCc2nc(N3CCN(C(=O)c4ccco4)CC3)ncc21	-93*
O=C(C(Cl)c1ccccc1)N1CCOCC1 (configuration not stated)	-65*
Cc1c(C(=O)N(CCO)Cc2ccccc2)oc2c(F)cccc12	-112*
COc1ccc(CCNc2ncnc3sc(C)cc23)cc1OC	77
CC(C)CCNC(=O)C(=O)NC1CCCC1	-134*
Cc1ccc(C(=O)C(C(=O)/C=C/c2ccccc2)=C2SCCCS2)cc1	-102*
O=C(Nc1cccc(O)c1)c1noc2c1CCCCC2	57
c1ccc(-c2cnnc(-c3ccccn3)n2)cc1	-133*
CCSc1nnc(NC(=O)c2cccs2)s1	-138*
N#Cc1c(NC(=O)c2ccncc2)sc2c1CCC2	-66*
O=C(Nc1cccnc1)c1ccc2ccccc2c1O	-137*
O=[N+]([O-])c1cc(/C=N\Nc2nc(-c3ccccc3)cs2)ccc1O	-67*
Cc1ccc(-c2noc(C3CCCCC3)n2)cc1	-187*
O=C(CSc1nc(-c2ccccc2)ns1)N1CCOCC1	-110*
CCCCC(=O)Nc1ccc(NC(=O)c2ccco2)cn1	-75*
Clc1cccc(Nc2ncnc3c2cnn3-c2ccccc2)c1	-86*
N#Cc1ccc(CO/N=C/c2ccccc2)cc1	-95*
CC(/C=N/NC(=O)c1cc(-c2ccc(Cl)cc2)nc2ccccc12)=C\c1ccco1	85
Cc1ccc(C(=O)O/N=C(\N)c2cccnc2)cc1[N+](=O)[O-]	-125*

From PubChem BioAssay
